# The supplement of paper PMC10338343
# ± gives the standard deviation.
# Tested on: EfPiwi piRISC loaded with L1MC piRNA (26 nt)
# Assay: pre-steady-state target cleavage rate (min^-1); auxiliary factor: 500 nM Ephydatia muelleri Gtsf1; guide: L1MC piRNA 5'p-UAACUAAAUACUAUGCAAGCUGUAGG; MIWI and MILI are mouse PIWI proteins and EfPiwi is from a freshwater sponge; tags in brackets are library labels; higher = faster piRNA-guided slicing of the target
# Experimental: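 Cleave-'n-Seq: a library of target RNAs (target site in constant flanks) at […] was incubated with 1 nM active freshwater sponge Ephydatia fluviatilis Piwi piRISC (synthetic 5'-monophosphorylated piRNA guide) with or without 500 nM EmGtsf1 at 33 °C for 1 min to 16 h. Uncleaved targets were sequenced and the pooled three trials fitted to a burst-and-steady-state model to give the pre-steady-state cleavage rate (min^-1). Sequence is the target site only. Fits with R² ≤ 0 are excluded.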
row,Sequence,pre-steady-state target cleavage rate
1,UCCUGGAUGUCGUUGGUUAGUAUUUAGUUA,< 0.0001
2,UCCUGCCUACAGCUUGCAUAGUAUUUAGUUA,0.0909 ± 0.021
3,UCCUCCUACUGCUUGCUUAGUAUUUAGUUA,0.0504 ± 0.015
4,UCCUCCUACAGCUUGGAUAGUAAUUAGUUA,0.0274 ± 0.0089
5,UCCUGCUACAGCAUGCAUAGUAAUUAGUUA,0.007 ± 0.0024
6,UCCUGGAUCAGCUUGCACAGUAUUUAGUUA,0.0672 ± 0.016
7,UCCUGCUACUGCUUGCAUAGUAUUUAGUUA,0.00883 ± 0.003
8,UCCUCCUAUAGCUUGCAUAGUAUUUAGUUA,0.0108 ± 0.0034
9,UCCUGCUACAGCUUGCAGAGUAUUUAGUUA,0.006 ± 0.0022
10,UCCUCCUACAGCUUGCGAUAGUAUUUAGUUA,0.00839 ± 0.0023
11,UCCUCCUACAGCUUGCAUAGUAUUUAGGUA,0.00476 ± 0.0017
12,UCCUGGAUCAGCUUGCAUAGGAUUUAGUUA,0.0025 ± 0.0024
13,UCCUCCAACAGCUUGCAUAGUAUUUUGUUA,0.00594 ± 0.0025
14,UCCUGCUCACAGCUUGCAUAGUAUUUAGUUA,0.072 ± 0.016
15,UCCUCCUACAGGUUGCAUAGUAUUUUCAAA,0.00306 ± 0.0021
16,UCCUGGAUGUGCUUUGCAUAGUAUUUAGUUA,0.00805 ± 0.003
17,UCCUCCUUACAGCUUGCAUAGUAUUUAGUUA,0.117 ± 0.03
18,UCCUCCUACAGCUUGCAUAGUUUUUUGUUA,0.00441 ± 0.0026
19,UCCUCCAACAGCUUGGAUAGUAUUUAGUUA,0.0467 ± 0.011
20,UCCUGGUACAGCUUGCGAUAGUAUUUAGUUA,0.00543 ± 0.0019

row,Sequence,pre-steady-state target cleavage rate
1,UCCUCCUACACCUUGCAUUGUAUUUAGUUA,0.0139 ± 0.0056
2,UCCUGGUACAGCUUGGAUAGUAUUUAGUAA,0.00283 ± 0.0021
3,UCCUGGAUCAGCUUGCAUAGUAUUUAGUGUA,0.0168 ± 0.0061
4,UCCUGGAUCAGCUUUGCAUAGUAUUUAGUUA,0.103 ± 0.023
5,UCCUCCUACAGCUUGCAUAGUAUUAAGUAA,0.00642 ± 0.0035
6,UCCUCCUACAGCUUGCAUAGUAUUCUAGUUA,0.00344 ± 0.0019
7,UCCUGCUACACCUUGCAUAGUAUUUACUUA,0.00306 ± 0.003
8,UCCUGCUACAGCUUGCUUAGUAAUUAGUUA,0.0139 ± 0.0051
9,UCCUGGUACAACUUGCAUAGUAUUUAGUUA,0.017 ± 0.0059
10,UCCUGGAACAGCUUGCAUAGUAUUUAGAUUA,0.00539 ± 0.002
11,UCCUGCAACAGCUUGCAUAGUAUUUAGAAA,0.00432 ± 0.0016
12,UCCUGCUUCAGCUUGCAUUGUAUUUAGUUA,0.0233 ± 0.0065
13,UCCUGGAUGUCCUUGCAUAGUAUGUAGUUA,0.00374 ± 0.0037
14,UCCUGGAUCAGCUUGCAUAGUAUAAAGUAA,0.00455 ± 0.0038
15,UCCUGCUAGUGCUUGCAUAGUAUUUAGUAA,0.00297 ± 0.0015
16,UCCUGCUACAGCUUGCAUAGUAUUUACAAA,0.00255 ± 0.0022
17,UCCUGGAUGUCGAACGUAUCUAUUUAGUAA,< 0.0001
18,UCCUCCUACACGUUGCAUAGUAUUUAGUUA,0.136 ± 0.035
19,UCCUCCUACAGCUUGCUUAGUAUUUAGUAA,0.00594 ± 0.0027
20,UCCUGGAUGUCCUCGCAUAGUAUUUAGUUA,0.00388 ± 0.0033
